HPGD inh: HPGD (human) dehydrogenase inhibition | P15428 | purified HPGD, NADH fluorescence kinetic, PGE2 substrate | Potency, µM, for the others: at the highest dose activity change, negative = inhibition, most hits filed as inhibitors | actives 4.3% (n = 150,000); active = well fitted inhibition curve with a large enough effect, not every such curve was filed as active; inconclusive = small, poorly fitted or top-dose-only effect, or another doubt; inactive = no such curve, though single readings can be large or run the other way; also: potency is read from the fitted curve at half-maximal effect; % is scaled to controls: 0 for no effect and ±100 for the full control effect
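NADH formation kinetics: reaction with 30 uM PGE2 and 1 mM NAD+ (final), 20 nM enzyme, Tris-HCl pH 8 with Tween 20, after 15 min compound preincubation at room temperature. Fluorescence change, last versus first of five reads.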
ALDH1A1 block: inhibitors of human aldehyde dehydrogenase 1A1; actives 7.3% (n = 220,000); Potency, µM (titrated, usually from 75.3 µM), for the others: at the top dose activity, negative = inhibition, usual class: inhibitors; Purified ALDH1A1, NADH fluorescence, propionaldehyde substrate; active = well fitted inhibition curve with a large enough effect, not every such curve was filed as active; inconclusive = small, poorly fitted or top-dose-only effect, or another doubt; inactive = no such curve, though single readings can be large or run the other way;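 also: potency is read from the fitted curve at half-maximal effect; plate controls were no enzyme wells and a reference inhibitor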
HTT ATP protect: protects HTT-Q103 PC12 cells, measured by ATP. PC12 HTT-Q103 induced, cytoprotection, ATP luminescence, 40 h. Potency, µM (doses to about 56.4 µM), inactives show cytoprotection (ATP increase), hits mostly activators. actives 0.14% (n = 230,000). AID 1471; also: potency is read from the fitted curve at half-maximal effect; % of control where 0% means no effect; nearly all actives have a fitted effect of over 45% in size
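PC12 cells with ecdysone-inducible HTT exon 1 Q103-GFP, induced with 100 nM tebufenozide and co-treated with library compounds in a dose series (1536-well, 1500 cells/well). Cytoprotection read as ATP content by ATPlite luminescence.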
PNC assembly inh: blocks assembly of the perinucleolar compartment | actives 3.1% (n = 140,000) | AID 2417 | PC3M PTB-GFP, PNC prevalence imaging, 16 h; active compounds read low | activity change (PNC), negative = inhibition, % at 10 µM;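 active = readout at or below -70, meaning at least 70% loss of cells showing the perinucleolar compartment, a nuclear body marking cancer cells; inconclusive = readout between -30 and a set limit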;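 also: plate controls were DMSO wells for no effect and camptothecin positive control wells for full effect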
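Read-out is percentage of cells bearing a perinucleolar compartment, from automated 20x imaging of fixed, Hoechst-stained PC3M PTB-GFP cells. Cells were seeded 4 h, then exposed 16 h to compound (23 nl of library stock) in duplicate plates.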
HttQ103 aggreg: reduces HttQ103-GFP aggregates in PC12 cells | Potency, µM (series often up to 46.1 µM), for inactives: at the highest dose activity change, negative = inhibition, actives largely listed as inhibitors | AID 1688 | actives 1.1% (n = 220,000) | PC12 HttQ103-GFP aggregates, Acumen cytometry, 40 h; also: potency is read from the fitted curve at half-maximal effect; % is scaled to controls: 0 for no effect and ±100 for the full control effect; nearly all actives have a fitted effect of over 60% in size
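Aggregate formation scored by laser-scanning cytometer (488 excitation, 500–530 emission) in lysed PC12 cells expressing Q103-GFP after 100 nM tebufenozide induction; library tested in dose series, with ATPLite reagent added in the multiplex.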
CBFb RUNX1 block: inhibitors of human CBF-beta and RUNX1 interaction; Q01196+Q13951; AlphaScreen CBFb-His/RUNX1-biotin binding, biochemical; Potency, µM (doses to about 59.8 µM), for the others: top-dose activity, negative = inhibition, most hits filed as inhibitors; 230,000 tested, under 10 active; also: % of control where 0% means no effect
Target sequence (Q01196 whole entry, looked up): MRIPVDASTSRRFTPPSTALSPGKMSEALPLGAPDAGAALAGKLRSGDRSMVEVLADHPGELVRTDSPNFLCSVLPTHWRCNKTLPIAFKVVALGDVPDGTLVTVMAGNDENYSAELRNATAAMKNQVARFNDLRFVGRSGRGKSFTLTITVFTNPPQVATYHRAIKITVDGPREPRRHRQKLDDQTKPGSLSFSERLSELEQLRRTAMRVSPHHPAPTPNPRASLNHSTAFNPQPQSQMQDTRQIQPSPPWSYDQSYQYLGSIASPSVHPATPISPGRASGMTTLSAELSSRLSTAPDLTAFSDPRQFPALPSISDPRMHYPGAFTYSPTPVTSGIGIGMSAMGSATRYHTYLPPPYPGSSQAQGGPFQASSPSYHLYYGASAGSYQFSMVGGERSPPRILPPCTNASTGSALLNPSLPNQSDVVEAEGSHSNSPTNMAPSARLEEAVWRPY
Target sequence (Q13951 whole entry, looked up): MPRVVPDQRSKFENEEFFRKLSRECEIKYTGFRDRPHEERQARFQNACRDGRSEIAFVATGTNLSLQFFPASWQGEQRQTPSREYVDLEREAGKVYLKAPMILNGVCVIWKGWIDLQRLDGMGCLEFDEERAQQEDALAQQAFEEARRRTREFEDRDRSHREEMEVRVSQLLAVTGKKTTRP
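Compounds were screened at multiple concentrations against a preformed CBF-beta(His)/RUNX1(biotin) complex (30 nM of each) for 15 min at room temperature, followed by 90 min with nickel and streptavidin beads and AlphaScreen reading.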
* = called active by the depositor; ? = inconclusive; . = no result given; ! = not active in a repeat; [ ] = remark or other dose. Hits are enriched below; roughly 11% of the tested compounds scored in any of these assays. Unless noted, calls follow the shape of the dose curve; as a rule, active = well fitted curve in the direction sought with a large enough effect; inconclusive = small, poorly fitted or top-dose-only effect, or another doubt; inactive = no such curve, though single readings can be large; an effect the other way counts as inactive or inconclusive.

SMILES	HPGD inh	ALDH1A1 block	HTT ATP protect	PNC assembly inh	HttQ103 aggreg	CBFb RUNX1 block
OCCNc1ncnc2c1ncn2[C@@H]1O[C@@H](CO)[C@H](O)[C@@H]1O	-8%	-6%[13.5 µM]	-8%[10 µM]	.	.	.
O=C(C1=C(O)C(=O)N(CCN2CCOCC2)C1c1cccnc1)c1cc2ccccc2o1 (centres undefined)	-11%	35µM*	-8%	-16	17%	4%
COc1ccccc1OCC(=O)n1cc(C(=O)c2cc(Cl)cc(Cl)c2O)cn1	18µM*	-1%	2%[0.074 µM]	?	-1%	-7%
COc1ccc(-n2c(Cc3cccn3C)nnc2SCC(=O)Nc2ccc(C(C)=O)cc2)cc1	-21%	8.9µM*	-19%	11	19%	-3%
CCc1cccc2c(C(=O)COC(=O)C3=NNC(=O)CC3)c[nH]c12	.	13%	-22%[1.9 µM]	.	-7%[9.22 µM]	5%
COc1cc(C2c3sc(=O)[nH]c3SC3C4CCC(C4)C23)ccc1O (centres undefined)	-4%	?	5%	115	13%	-18%
CCCCN1C(=O)/C(=C2\SC(N3CCCCC3)=NC2=O)c2ccccc21	22µM*	10µM*	-45%	-17	?	?
O=C(COC(=O)c1cccs1)NC12CC3CC(CC(C3)C1)C2	.	?	-12%	.	21%	14%
COc1ccc2cc3c(N)nn(C(=O)c4ccccc4Cl)c3nc2c1	.	.	0%[10 µM]	.	0.35µM*	-2%
CN1CCN(c2nc3c(c(=O)[nH]c(=O)n3C)n2CCCSc2nnnn2-c2ccccc2)CC1	.	22µM*	0%	.	4%	-8%
COc1ccccc1-n1c(SCc2cc(=O)oc3cc(O)ccc23)nc2ccccc2c1=O	-22%	-19%	12%[0.074 µM]	-7	27%	-19%
O=C(CSc1nc(-c2ccco2)cc(C(F)(F)F)n1)N1CCN(Cc2ccccc2)CC1	?	16µM*	-2%	31	6%	0%
Cc1cc(N2CCN(C(=O)c3ccco3)CC2)nc(-c2ccccc2)n1	-21%	6.3µM*	-17%	?	-1%	2%
Cc1ccc2cc(CCNC(=O)c3ccc(S(=O)(=O)N4CCCCC4)cc3)c(=O)[nH]c2c1	.	14µM*	-32%	.	13%[9.22 µM]	-2%
CC(C)(C)S(=O)(=O)/C(C#N)=C/c1sccc1C1OCCO1	.	7.9µM*	6%[10 µM]	.	1%[9.22 µM]	4%
O=c1[nH]c(-c2ccc(F)cc2)nc2c1sc(=S)n2-c1ccccc1	-26%	?	-12%[10 µM]	?	?	1%
COc1ccc(C2(C(=O)Nc3nncs3)CCCC2)cc1	-10%	-2%	12%	-80*	4%[9.22 µM]	4%
O=c1c(CCc2ccccc2)nc2cnc(N3CCOCC3)nc2n1C1CC1	.	?	-33%	.	.	.
CC[C@H](C)[C@H](N)C(=O)N[C@H](C(=O)N[C@@H](CO)C(=O)N[C@@H](C)C(=O)N[C@H](C(=O)N[C@H](C(=O)NCC(=O)N[C@H](C(=O)N[C@@H](CC(C)C)C(=O)O)[C@@H](C)CC)C(C)C)C(C)C)[C@@H](C)CC	.	.	.	.	.	19%
COc1cccc(C2C3(C#N)C(N)=NC(OC)(OC)C23C#N)c1 (centres undefined)	-1%	23%	-10%	51	-17%	1%
CC1=CC(C)(C)Nc2ccc(OC(=O)CN3C(=O)c4ccccc4C3=O)cc21	?	?	.	-25	?	1%
Cc1ccc(S(=O)(=O)N2CCC(C(=O)OC(C)C(=O)NCc3ccc4c(c3)OCO4)CC2)cc1 (centres undefined)	18µM*	0%	12%	-25	-18%	6%
CCOC(=O)COc1ccc(C(=O)c2ccccc2)c(O)c1	16µM*	-6%	15%[10 µM]	-30	12%	8%
O=C(c1ccc(CSc2nc3ccncc3[nH]2)cc1)N1CCCCC1	0.56µM*	25µM*	.	34	-17%	6%[2.36 µM]
Cc1nnc(SCc2ccc(Cl)c(Cl)c2)s1	.	3%	-4%	.	4%	23%
SMILES	HPGD inh	ALDH1A1 block	HTT ATP protect	PNC assembly inh	HttQ103 aggreg	CBFb RUNX1 block
Cc1ccc(NC(=O)CSc2ccc(-c3ccccn3)nn2)cc1	.	-2%	-6%[10 µM]	.	?	?
O=C(CCCn1c(=S)[nH]c2ccc(Br)cc2c1=O)NCC1CCCO1 (centres undefined)	7.1µM*	1.4µM*	-20%	15	7%	4%
C[C@H](N[C@@H](C)COc1ccccc1)[C@H](O)c1ccc(O)cc1	1%	1%[20.9 µM]	-3%[40.3 µM]	.	-6%[20.6 µM]	-14%[21.7 µM]
Cc1c(C=O)c2ccccn2c1C(=O)c1ccc(Cl)c([N+](=O)[O-])c1	.	2.8µM*	?	.	-6%	9%
CCOC(=O)c1c(N)sc(C(=O)N2CCCCC2)c1C	8.9µM*	?	-22%[10 µM]	31	-17%	-4%
Cc1ccn2c(NCc3ccccc3)c(-c3cccs3)nc2c1	.	?	.	.	.	-13%
FC(F)(F)c1ccncc1-c1nnnn1-c1ccc(Cl)cc1	.	.	14%[10 µM]	.	-4%[9.22 µM]	3%
O=C(CCCOc1ccccc1)Nc1ccncc1	-4%	3%	12%	-23	6%	9%
Clc1ccc(-n2c(SC/C=C/c3ccccc3)nnc2-c2cccnc2)cc1	-12%	?	-27%	?	?	-2%
COc1ccc(-c2ccc(N(C)C)cc2)cc1C1C2C=CCC(C)C2C(=O)N1Cc1ccccc1 (centres undefined)	.	.	.	.	.	-23%
Cc1cccc(-c2nnnn2-c2cccc(C)c2)c1	.	4.5µM*	-4%	.	6%	-8%
O=C(NCCc1c[nH]c2ccccc12)c1cc2sccc2n1Cc1ccccc1	-20%	?	-26%	-8	3%[9.22 µM]	-10%
COc1ccccc1OS(=O)(=O)c1ccc(NC(C)=O)cc1	.	?	-27%	.	?	-4%
O=C(Cc1cccs1)N1CCN(C(=O)C2CCCO2)CC1 (centres undefined)	-2%	?	-1%[10 µM]	-120*	4%	5%
CC(Oc1cc(Cl)ccc1Cl)C(=O)N/N=C\c1ccnn1C (centres undefined)	3%	15%	.	-109*	-3%	10%
COCCCNC(=O)COc1ccc(Br)cc1Cl	-12%	8%	.	-90*	0%	3%
CCc1ccc(NC(=S)NC2CCN(Cc3ccccc3)CC2)cc1	-20%	20µM*	26%[10 µM]	91	?	8%
CN(C)c1ccc(N=Nc2ccccc2C(=O)OCC(=O)NCC2CCCCC2)cc1	-18%	-12%	5%[10 µM]	-6	-1%	3%
CCCCCCCCCCCCCCCC(=O)C(F)(F)F	0%	-2%	-6%	.	.	2%[21.7 µM]
O=[N+]([O-])c1ccccc1CNC1CCCCCC1	.	14µM*	18%[10 µM]	.	-8%[9.22 µM]	4%
CC(=O)N(Cc1ccc(F)cc1)Cc1nc2ccccc2c(=O)[nH]1	.	5%	-9%[10 µM]	.	2%[9.22 µM]	5%
Cc1ccccc1NC(=O)CCN1CCc2ccccc2C1	.	-8%	-13%[10 µM]	.	-2%[9.22 µM]	2%
CCCCCCCCCCCCCCC1CO1 (centres undefined)	-2%	12%	-1%	.	.	6%[21.7 µM]
Clc1ccccc1-c1nnc2sc(C3COc4ccccc4O3)nn12 (centres undefined)	20µM*	7.1µM*	-28%[0.074 µM]	?	?	3%

Screening results as filed in PubChem.
